Screen size: about 350,000 compounds; about 31,000 (8.9%) were called active. About 15% were inconclusive and are not listed. Calls come from the whole dose curve; as a rule, active = well fitted inhibition curve with a large enough effect; inconclusive = small, poorly fitted or top-dose-only effect; inactive = no such curve, though single readings can be large or run the other way. The sample as a whole holds a higher share of actives than the screen did.
Each molecule was assayed against Histone-lysine N-methyltransferase EHMT2 (Homo sapiens) (UniProt Q96KQ7) (assay: qHTS Assay for Inhibitors of Histone Lysine Methyltransferase G9a). Conditions: G9a H3K9 monomethylation, AlphaScreen, 2 h; series mostly up to 59 µM.
Histone-lysine N-methyltransferase EHMT2 (Homo sapiens), sequence (Q96KQ7 913-1193 limits assumed): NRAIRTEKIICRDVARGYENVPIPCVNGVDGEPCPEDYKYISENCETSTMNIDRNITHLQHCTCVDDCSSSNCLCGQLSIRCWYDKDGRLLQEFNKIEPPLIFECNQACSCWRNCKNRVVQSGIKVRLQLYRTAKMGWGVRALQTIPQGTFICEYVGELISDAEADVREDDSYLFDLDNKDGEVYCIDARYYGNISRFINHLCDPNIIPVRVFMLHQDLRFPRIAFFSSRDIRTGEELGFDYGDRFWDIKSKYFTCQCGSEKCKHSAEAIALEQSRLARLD
Outline: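 Signal arises when biotinylated H3K9 peptide, once monomethylated, bridges streptavidin donor and antibody-captured acceptor beads. Enzyme at 20 nM was preincubated 15 min with test compounds; peptide 500 nM and SAM 20 uM then reacted for 2 h.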
% is set by controls: 0 for no effect and ±100 for the full control effect; potency is the fitted concentration of half-maximal effect.
Note: nearly all actives have a fitted effect of over 75% in size.

Potency, active:
Cc1cccc(NC(=O)CN2CCCN(S(=O)(=O)c3ccc(Br)s3)CC2)c1 39.8 µM
O=C(NCCCN1CCCCCC1)c1ccc(N2CCCC2=O)cc1 22.4 µM
CCC1(C)Cc2c(sc3nc(SC)[nH]c(=O)c23)CO1 (centres undefined) 44.7 µM
CSc1ccccc1N1CCN(CCCCCC(=O)NC2CCCc3ccccc32)CC1 (centres undefined) 21.2 µM
COc1cc(OC)c(-n2cc(-c3ccc(Cl)cc3)[nH]c2=O)cc1Cl 31.6 µM
O=C(Nc1cc2c3c(c1)C1CCCC1CN3CC1CCCC21)c1ccc([N+](=O)[O-])cc1 (centres undefined) 10 µM
CCOC(=O)c1c(NC(=S)NC)sc2c1CCCC2 11.2 µM
Cc1ccc(NC(=O)COC(=O)CNC(=O)c2ccc(Cl)cc2Cl)cc1S(=O)(=O)N1CCOCC1 50.1 µM
Cc1cccc(C)c1OCCN1CCOCC1 11.2 µM
C=CCn1c(SCc2csc(C)n2)nc2scc(-c3ccc(C)o3)c2c1=O 10 µM
COCCn1c(SC(C)C(=O)NC2CC2)nnc1-c1cccc(C)c1 (centres undefined) 28.2 µM

Potency, inactive:
CCC(Cc1ccccc1)NC(=O)C1CCCCC1 (centres undefined)
Cc1cccc(N2CCN(C(=O)c3ccc4c(c3)CCN4S(=O)(=O)c3ccccc3)CC2)c1C
COc1ccc2[nH]cc(/C=C(/C#N)S(=O)(=O)c3ccccc3)c2c1
O=C(N/N=C/c1ccc([N+](=O)[O-])cc1)c1c[nH]c2ccccc12
CCCCn1c(N)c(N(Cc2ccccc2OC)C(=O)COc2cc(C)ccc2Cl)c(=O)[nH]c1=O
Cn1nccc1/C=N\NC(=O)c1ccc(Cl)cc1
CCC(C(=O)OC)n1cnc2scc(-c3ccc(C)cc3)c2c1=O (centres undefined)
Cc1cccc(C)c1NC(=O)CNC(=O)c1c(C)nn(-c2ccccc2)c1C
CCCc1cc(=O)[nH]c2nnc(SCC(=O)Nc3nnc(SCC)s3)n12
COc1ccc(C)cc1S(=O)(=O)Nc1cc2c3c(c1)CCC(=O)N3CCC2
CCOc1ccccc1C(=O)Nc1ccc(S(=O)(=O)N2CCCCC2c2cccnc2)cc1 (centres undefined)
Cc1ccc(NC(=S)NCCc2ccc(Cl)cc2)c(C)c1
COc1ccc(S(=O)(=O)N2CCCCC2)cc1NC(=O)c1cc([N+](=O)[O-])ccc1N1CCOCC1
Cc1ccc(CN2CCCn3nc(C(=O)NCc4ccccc4Cl)cc3C2=O)cc1
COc1ccccc1CCNC(=O)c1c(C)nn(CC(C)C)c1Cl
CC(=O)c1c(C)[nH]c(C(=O)COC(=O)CCOc2ccc(C)cc2)c1C
CCCOc1ccc(C2=CSC3=NCCN23)cc1Cl
CN(C)c1ccc(/C=N/NC(=O)C(O)c2ccc(Br)cc2)cc1 (centres undefined)
C=C(C)COc1ccc(-c2ncncc2-c2ccc(OC)cc2)c(O)c1
COC(=O)c1ccc(C)c(NC(=O)C2CC(=O)N(C3CCCC(C)C3C)C2)c1 (centres undefined)
COc1ccc(NC(=O)CSc2nc3ccccc3[nH]2)cc1
CCCCn1c(=N)c(S(=O)(=O)c2ccccc2)cc2c(=O)n3cccc(C)c3nc21
COc1cc(OC)cc(C(=O)Nc2cc3nn(-c4ccccc4)nc3cc2Cl)c1
CCCCNC(=O)c1ccc(-n2c(=S)[nH]c3ccccc3c2=O)cc1
CCn1c(=O)c(=O)n(CC)c2cc(N3CCCCC3)c(NC(=O)c3cccc(F)c3)cc21
CSc1ccccc1NC(=O)C(C)N1C(=O)c2ccccc2S1(=O)=O (centres undefined)
Brc1ccc(-c2nnc(-c3ccccc3)o2)o1
COc1ccccc1Nc1ncc(C(C)=O)c(C)n1
CCc1ccccc1NC(=O)CSc1nc(C)c(C(=O)Nc2ccccc2)c(-c2ccc(Cl)cc2)c1C#N
Cc1ccc(S(=O)(=O)N2CCCCC2)cc1C(=O)N(C)CC(=O)Nc1cccc(F)c1
N#CC1=C(N)Oc2n[nH]c(CSc3ccccc3)c2C12C(=O)Nc1ccccc12 (centres undefined)
CC1CC2C3CCC4=CC(=O)C=C[C@]4(C)[C@@]3(F)[C@@H](O)C[C@]2(C)[C@@]1(O)C(=O)CO (some centres undefined)
C/C(=N\NC(=O)Cc1ccccc1[N+](=O)[O-])c1cccnc1
CCn1c(=O)c2cc(C(=O)NCCc3ccc(Cl)cc3)sc2c2ccccc21
O=C(NCc1ccccc1Cl)c1ccc2c(=O)n(CC3CCCO3)c(=S)[nH]c2c1 (centres undefined)
Cc1nc2nc(SCC(=O)NC3CCC(C)CC3)nn2c(C)c1Cc1ccccc1Cl (centres undefined)
O=C(COc1ccccc1Cl)Nc1ccccc1C(=O)NC1CC1
Cc1ccc(S(=O)(=O)N2CCN(C(=O)N3CCOCC3)CC2)c(C)c1
CCOC(=O)c1c(S(=O)(=O)N2CCCC(C(=O)NCc3ccc(F)cc3)C2)c(C)n(CC)c1C (centres undefined)

activity, negative = inhibition, inactive:
COc1ccc(C2(C#N)CCC(C(=O)O)CC2)cc1OC1CCCC1 (centres undefined) -32.8% [at 12.7 µM]
Cc1cccc(N=C2SC(C)CN2C(=O)CN2C(=O)NC3(CCCC3)C2=O)c1 (centres undefined) -1.2% [at 0.501 µM]
CCn1nc(C(=O)NNC(=O)C2CSC3(C)CCC(=O)N23)c2ccccc2c1=O (centres undefined) 2.22% [at 12.7 µM]
COc1ccc(C(=O)NC(=S)NNC(=O)CCc2ccccc2)cc1 28.9% [at 0.0925 µM]
O=C(NCC(c1cccs1)N1CCOCC1)c1cc(Cl)ccc1[N+](=O)[O-] (centres undefined) 3.96% [at 0.501 µM]
O=C(NCCc1ccc(F)cc1)c1ccc2nccnc2c1 -12.4% [at 12.7 µM]
Cn1c(N)c(C(=O)COC(=O)COc2ccc(Cl)cc2)c(=O)n(C)c1=O 17.9% [at 12.7 µM]
CC(=O)NS(=O)(=O)c1ccc2c(c1)Cc1cc(S(=O)(=O)NC(C)=O)ccc1-2 -3.76% [at 0.501 µM]
CCOC(=O)CCCNC(=O)COC(=O)/C=C/c1ccc2c(c1)OCO2 2.73% [at 102 µM]
